Hits are enriched below; roughly 3.7% of the tested compounds scored in any of these assays.
VDR inhibitor = blocks the human vitamin D receptor. P11473. VDR-SRC2-3 peptide fluorescence polarization, 2 h. Potency, µM, for the others: max response, negative = inhibition, most hits filed as inhibitors. actives 0.93% (n = 400,000); further: potency means the concentration at half of the fitted maximal effect; on the % scale 0 is the no-effect control and ±100 the full control effect
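Fluorescence polarization assay measuring small-molecule disruption of VDR binding to the coregulator peptide SRC2-3. Compounds were pin-transferred (23 nl) into the reagent mix and incubated 2 h at room temperature before reading.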
PI5P4Ka inh = blocks human PI5P4K alpha kinase activity; P48426; actives 1.2% (n = 330,000); PI5P4Kalpha enzyme, ADP-Glo luminescence, 60 min; active compounds read low; max response, %; AID 652105; active means max response of -50% or lower; inconclusive means between -30% and -50%; inactive means -30% or higher; further: value at the top dose of about 77 µM; on the % scale 0 is the no-effect control and ±100 the full control effect
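Controls without substrate or without enzyme flank wells where PI5P4Kalpha converts substrate using 5 microM ATP (final). Incubation lasts 60 minutes at room temperature; ADP formed is read by ADP-Glo luminescence.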
TCR act = activates T cell receptor signaling. primary human leukocytes, anti-CD3, IL-2 HTRF, 48 h. Potency, µM (titrated, usually from 9.22 µM), inactives show top-dose activation of IL-2 secretion, actives largely listed as activators. 330,000 tested, under 10 active. AID 504894; further: % of control where 0% means no effect
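Primary human leukocytes incubated 48 hr with anti-CD3 beads plus compound, without co-stimulation. Secreted IL-2 measured by HTRF (europium cryptate/d2 anti-IL-2 pair, 320 nm excitation, 665 nm emission).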
FEN1 inh-1 = human FEN1 inhibition; actives 0.35% (n = 390,000); P39748; Potency, µM (titrated, usually from 114 µM), for inactives: top-dose activity change, negative = inhibition, most hits filed as inhibitors; Recombinant FEN1 flap cleavage, fluorescence, 15 min; AID 588795; further: potency means the concentration at half of the fitted maximal effect; on the % scale 0 is the no-effect control and ±100 the full control effect; nearly all actives have a fitted effect of over 65% in size
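Quantitative HTS format: each compound was titrated, incubated with 10 nM nuclease for 15 min at room temperature, then challenged with flap substrate at 50 nM final. Signal change over 15 min gave concentration–effect curves.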
PLK1 PBD inh = PLK1 (human) polo-box domain binding inhibition; Plk1 PBD binding of FITC phosphopeptide, fluorescence polarization; Potency, µM, for inactives: max response, negative = inhibition, hits mostly inhibitors; actives 2.8% (n = 360,000); AID 720504; further: potency means the concentration at half of the fitted maximal effect; series mostly up to about 57 µM; on the % scale 0 is the no-effect control and ±100 the full control effect; nearly all actives have a fitted effect of over 65% in size
Target sequence (P53350 whole entry, looked up, the tested form may be a part): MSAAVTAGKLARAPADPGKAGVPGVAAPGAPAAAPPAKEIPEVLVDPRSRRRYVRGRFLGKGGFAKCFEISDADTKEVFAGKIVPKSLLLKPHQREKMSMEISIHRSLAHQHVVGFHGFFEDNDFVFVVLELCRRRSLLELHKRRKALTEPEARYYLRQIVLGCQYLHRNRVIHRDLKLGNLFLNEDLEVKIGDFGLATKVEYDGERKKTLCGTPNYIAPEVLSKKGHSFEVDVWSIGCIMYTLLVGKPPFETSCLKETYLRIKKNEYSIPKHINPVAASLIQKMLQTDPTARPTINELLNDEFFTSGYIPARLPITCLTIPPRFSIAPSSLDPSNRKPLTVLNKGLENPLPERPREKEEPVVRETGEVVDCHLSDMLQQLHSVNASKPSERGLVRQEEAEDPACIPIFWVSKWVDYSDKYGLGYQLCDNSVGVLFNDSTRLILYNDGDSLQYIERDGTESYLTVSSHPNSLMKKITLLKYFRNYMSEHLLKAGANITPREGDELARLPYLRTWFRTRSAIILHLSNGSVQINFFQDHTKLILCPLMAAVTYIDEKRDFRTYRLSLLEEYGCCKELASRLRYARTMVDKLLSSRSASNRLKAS
WRN inhibitor = blocks human WRN helicase; Q14191; Potency, µM (series often up to 114 µM), without a hit: at the top dose activity change, negative = inhibition, actives largely listed as inhibitors; actives 0.46% (n = 360,000); WRN helicase unwinding, fluorescent forked duplex, kinetic; AID 651768; further: potency means the concentration at half of the fitted maximal effect; on the % scale 0 is the no-effect control and ±100 the full control effect; nearly all actives have a fitted effect of over 55% in size
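Enzyme (20 nM final) and test compound sit together 15 min at room temperature before substrate addition. Substrate is a single-forked duplex oligonucleotide (100 nM) labelled with fluorophore and quencher, with 2 mM ATP; helicase unwinding raises red fluorescence, read kinetically.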
FEN1 inh-2 = confirmation of human FEN1 inhibitors; shares compounds with FEN1 inh-1; FEN1 flap cleavage, TAMRA/BHQ2 fluorogenic DNA substrate; Potency, µM, hits mostly inhibitors; actives 79% (n = 880); further: potency means the concentration at half of the fitted maximal effect; nearly all actives have a fitted effect of over 60% in size
* = called active by the depositor; [ ] = remark or other dose. Unless noted, the call rests on the fitted dose curve; in most records, active means well fitted curve in the direction sought with a large enough effect; inconclusive means small, poorly fitted or top-dose-only effect, or another doubt; inactive means no such curve, though single readings can be large; an effect the other way counts as inactive or inconclusive.

Screening Cc1ccc(C)c(CN2C(=O)c3ccccc3S(=O)c3ccc(C(=O)N(C)Cc4ccccc4)cc32)c1 (stereo unspecified) returned VDR inhibitor -16% and FEN1 inh-1 2%.
Cc1ccc(OCC(=O)O)c(O)c1 was read as VDR inhibitor -16%, PI5P4Ka inh -4, TCR act -3%, FEN1 inh-1 3%, PLK1 PBD inh 1% and WRN inhibitor 4%.
`COC(=O)CC1C(=O)NCCN1C(=O)c1sc2ccccc2c1Cl` (stereo unspecified) gave VDR inhibitor -2%, PI5P4Ka inh -2, TCR act -5%, FEN1 inh-1 -17%, PLK1 PBD inh -4% and WRN inhibitor -3%.
Screening COc1ccc(-c2nn(C)c3sc(C(=O)NCCN(C)C)cc23)cc1OC returned VDR inhibitor 2%, PI5P4Ka inh 5, TCR act -1%, FEN1 inh-1 18µM*, PLK1 PBD inh -5%, WRN inhibitor inconclusive and FEN1 inh-2 30*.
CCOc1ccc(CCNC(=O)c2ccc3c(c2)N(Cc2ccccc2)C(=O)c2ccccc2S3=O)cc1OCC (stereo unspecified) was read as VDR inhibitor -10% and FEN1 inh-1 -13%.
Cc1nc2ccccc2c(=O)n1/N=C/c1ccc(O)c(O)c1O was read as VDR inhibitor -5%, PI5P4Ka inh -86*, TCR act 6%, FEN1 inh-1 inconclusive, PLK1 PBD inh 11µM*, WRN inhibitor 3µM* and FEN1 inh-2 11*.
COc1ccc(NC(=O)c2cccc(N3C(=O)c4cccc([N+](=O)[O-])c4C3=O)c2)cc1 was read as VDR inhibitor -29%, PI5P4Ka inh -1, TCR act 1%, FEN1 inh-1 -13%, PLK1 PBD inh -14% and WRN inhibitor -1%.
For COc1ccc(NC(=S)Nc2ccc3cn[nH]c3c2)cc1 the results were VDR inhibitor -12%, PI5P4Ka inh -9, TCR act 7%, FEN1 inh-1 4%, PLK1 PBD inh inconclusive and WRN inhibitor 5%.
`COc1ccc(C2/C=C\CN(CC(C)C)C(C)C(=O)N2Cc2ccc(F)cc2)cc1` (stereo unspecified) gave VDR inhibitor -22% and FEN1 inh-1 -2%.
For Nc1cc(S(=O)(=O)O)cc([N+](=O)[O-])c1O the results were VDR inhibitor -9%, PI5P4Ka inh -13, TCR act -5%, FEN1 inh-1 inconclusive, PLK1 PBD inh inconclusive, WRN inhibitor inconclusive and FEN1 inh-2 inconclusive.
`CCOC(=O)c1c(O)c(O)c(C(=O)OCC)n1-c1ccccc1` gave VDR inhibitor -8%, PI5P4Ka inh 0, TCR act -3%, FEN1 inh-1 18µM*, PLK1 PBD inh -28%, WRN inhibitor 5% and FEN1 inh-2 9.5*.
Screening Cc1cc(OCc2cc(C(=O)N(C)CCCN3CCOCC3)no2)cc(C)c1Cl returned VDR inhibitor -11%, PI5P4Ka inh 2, TCR act 2%, FEN1 inh-1 -1%, PLK1 PBD inh inconclusive and WRN inhibitor 1%.
Cc1cc2ccccc2c[n+]1C was read as FEN1 inh-1 13%.
Cc1ccc(C)c(CSc2nnc(C)n3c2cc2sccc23)c1 was read as VDR inhibitor 9% and FEN1 inh-1 inconclusive.
For CC(=O)c1c(C)oc2ccc(N(C(=O)Oc3ccccc3)S(=O)(=O)c3ccc(Cl)cc3)cc12 the results were VDR inhibitor -8% and FEN1 inh-1 21%.
Screening O=C(COC(=O)c1ccc([N+](=O)[O-])o1)Nc1cccc(S(=O)(=O)N2CCCCC2)c1 returned VDR inhibitor -13%, PI5P4Ka inh -11, TCR act 4%, FEN1 inh-1 inconclusive, PLK1 PBD inh -7%, WRN inhibitor 4%[11.6 µM] and FEN1 inh-2 30*.
Screening COc1ccc(C)cc1N(C)C(=O)c1c2c(nc3ccccc13)C(=O)N(C1CCCCC1)C2 returned VDR inhibitor -4% and FEN1 inh-1 -15%.
COc1ccc(C(=O)NCCn2cc(SCc3cccc(F)c3)c3ccccc32)cc1OC was read as VDR inhibitor 6% and FEN1 inh-1 inconclusive.
CCOC(=O)C1CCNC(=O)C1=O (stereo unspecified) was read as VDR inhibitor -14%, PI5P4Ka inh 0, TCR act 0%, FEN1 inh-1 20µM*, PLK1 PBD inh -3%, WRN inhibitor 5% and FEN1 inh-2 21*.
`CCCSc1ncc(Cl)c(C(=O)Nc2sc3c(c2C(=O)OC)CCCC3)n1` gave VDR inhibitor 9% and FEN1 inh-1 1%.
For CCN1C(=O)c2cccc3c(Cl)ccc(c23)C1=O the results were VDR inhibitor -9%, PI5P4Ka inh 2, TCR act -9%, FEN1 inh-1 -1%, PLK1 PBD inh -11% and WRN inhibitor -4%.
Cc1ccc(NC(=O)c2sc3ncn(CC(=O)N4CCN(c5ccccn5)CC4)c(=O)c3c2C)cc1Cl was read as VDR inhibitor -15%, PI5P4Ka inh -3, TCR act -2%, FEN1 inh-1 -2%, PLK1 PBD inh -1% and WRN inhibitor -10%.
`COc1ccccc1N1C(=N)S/C(=C\c2ccc(-c3ccccc3C(=O)O)o2)C1=O` gave VDR inhibitor -16%, PI5P4Ka inh inconclusive, TCR act -1%[46.1 µM], FEN1 inh-1 45µM*, PLK1 PBD inh -14%, WRN inhibitor 28µM* and FEN1 inh-2 inconclusive.
O=C(N/N=C/c1cccnc1)c1cc(O)c(O)c(O)c1 was read as VDR inhibitor 3%, PI5P4Ka inh -22, TCR act -8%, FEN1 inh-1 4µM*, PLK1 PBD inh inconclusive, WRN inhibitor inconclusive and FEN1 inh-2 6*.
CN1CCCC1CCNc1ccc2sc3ccccc3c(=O)c2c1 (stereo unspecified) was read as VDR inhibitor 8%, PI5P4Ka inh 1, TCR act -7%, FEN1 inh-1 40µM*, PLK1 PBD inh -12%, WRN inhibitor -30% and FEN1 inh-2 38*.

Screens: PubChem BioAssay, National Center for Advancing Translational Sciences (NCATS)
